# Bioassay records: PubChem BioAssay, National Center for Advancing Translational Sciences (NCATS)
# Most compounds without a hit are left out; they make up all but 2.4% or so of the library.
# D2 PAM-1 = positively modulates the human D2 dopamine receptor allosterically; AID 485347; potentiation, % at 10 µM; 340,000 tested, 0.34% active; HEK293 T-REx D2, calcium flux, EC20 dopamine potentiation;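 active = potentiation over 3 SD above the plate norm, cut at about 30% in these data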; also: 0% is about no effect
#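 Potentiation of an EC20 dopamine calcium response is measured in a force-coupled, tetracycline-inducible Hek293 Trex D2 line. Compound-only kinetic reads over 180 s flag agonists before dopamine addition.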
# D2 antag = antagonizes the human D2 dopamine receptor. HEK293 TREx D2 cells, calcium flux, dopamine EC80. 340,000 tested, 2% active. P14416. inhibition, % at 10 µM; in the data active = inhibition above about 30%; inactive = below that, where a call was filed; also: 0% is about no effect
#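 Dopamine at EC80 is the agonist stimulus; test compounds precede it by 180 s. Calcium flux read kinetically in a force-coupled, inducible HEK293 T-REx D2 cell line.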
# D2 PAM-2 = positive allosteric modulators of human D2 dopamine receptor. DiscoveRx D2 beta-arrestin cells, luminescence, 90 min; 100% = 57 uM dopamine signal. potentiation, % (concentration not given with the values). 360,000 tested, 0.23% active; in the data active = potentiation above about 50%; inconclusive = mostly about 30% to 49%
#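 PathHunter D2 cells, attached overnight at 37 deg C, received compound in DMSO plus dopamine at EC20 (50 nM final) for 90 min at 37 deg C. Beta-arrestin recruitment was read as luminescence after 1 h with detection reagent at ambient temperature.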
# D2 ag-1 = agonists of human D2 dopamine receptor; P14416; HEK293 T-REx D2 cells, calcium flux agonist mode; activation, % at 2 µM; 340,000 tested, 0.53% active; AID 485358;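 active = activation over 3 SD above normal in the single-dose calcium agonist read, cut at about 30% in these data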; also: 0% is about no effect
#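 Tetracycline-induced HEK293 T-REx cells with force-coupled D2 receptor, plated overnight at 30 C, loaded with no-wash calcium dye. After a 10 s baseline, compound was pin-added and calcium flux read kinetically for 180 s; calcium rises flagged agonists.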
# D2 ag-2 = activates the human D2 dopamine receptor; P14416; DiscoveRx PathHunter D2 beta-arrestin, luminescence, 90 min; 100% = 57 uM dopamine signal; activation, % (no concentration beside the values); 360,000 tested, 0.084% active; in the data active = activation above about 40%; inconclusive = between about 15% and that limit
#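 Agonist mode: compounds alone added to overnight-plated D2 PathHunter cells for 90 min at 37 C, with 57 uM final dopamine (EC100) defining full response. Beta-arrestin recruitment detected by chemiluminescent reagent, read after 1 h at ambient temperature.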
# D3 ag = confirmation of human D3 dopamine receptor agonists, beta-arrestin; shares compounds with D2 ag-1; DiscoveRx D3 beta-arrestin cells, luminescence, 90 min; Potency, µM (highest dose often 76.9 µM), without a hit: at the highest dose activation, hits mostly activators; 2,300 tested, 4% active; AID 720506;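 also: potency is read from the fitted curve at half-maximal effect; 100% = dopamine control response; nearly all actives have a fitted effect of over 70% in size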
# Target sequence (P35462 whole entry, looked up): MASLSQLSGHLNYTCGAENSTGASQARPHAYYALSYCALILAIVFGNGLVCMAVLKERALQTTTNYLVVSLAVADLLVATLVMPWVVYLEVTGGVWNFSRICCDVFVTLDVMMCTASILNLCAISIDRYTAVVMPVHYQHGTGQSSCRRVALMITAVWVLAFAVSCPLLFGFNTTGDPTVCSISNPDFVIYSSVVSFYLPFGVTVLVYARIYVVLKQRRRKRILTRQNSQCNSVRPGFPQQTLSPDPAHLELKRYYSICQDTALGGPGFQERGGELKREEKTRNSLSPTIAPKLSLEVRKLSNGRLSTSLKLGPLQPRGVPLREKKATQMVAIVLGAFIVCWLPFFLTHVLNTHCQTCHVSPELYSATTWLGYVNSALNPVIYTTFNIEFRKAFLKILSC
# D2 ag-3 = counter-screen for D3 agonists: human D2 dopamine receptor agonism. shares compounds with D2 ag-1. Potency, µM (doses to about 76.9 µM), inactives show at the highest dose activation, hits mostly activators. AID 720507. DiscoveRx PathHunter D2 beta-arrestin, luminescence, 90 min; response scale: percent relative to full dopamine signal. 2,300 tested, 5.9% active; also: potency is read from the fitted curve at half-maximal effect; % of control where 0% means no effect; nearly all actives have a fitted effect of over 70% in size
# Numbers without * were called inactive; ? = inconclusive; . = no result shown. Unless noted, calls follow the shape of the dose curve; as a rule, active = well fitted activation curve with a large enough effect; inconclusive = small, poorly fitted or top-dose-only effect; inactive = flat fitted curve, though single readings scatter.
SMILES,D2 PAM-1,D2 antag,D2 PAM-2,D2 ag-1,D2 ag-2,D3 ag,D2 ag-3
CCCCOc1ccc(OC(=O)c2sc3ncn(Cc4cccc(F)c4)c(=O)c3c2C)cc1,.,.,.,0.7,.,.,.
CCCCn1c(=O)n(-c2cc(OC)ccc2OC)c(=O)c2c3c(sc21)CN(C(C)=O)CC3,-19.3,.,.,0.3,.,.,.
CC(=O)c1cccc(CN2CCCC(N3CCN(c4ccccc4F)CC3)C2)c1 (configuration not stated),-28.0,.,-0.8,.,11.7,8.3%,?
O=C(NCCc1ccccc1)c1nc2nc(-c3cccs3)cc(C(F)(F)F)n2n1,0.1,40.4*,-8.4,-0.3,-1.7,-3.5%,6.8%
CCCCNCCOc1ccccc1-c1ccccc1,-18.7,69.5*,-30.7,27.8,-7.3,-24.6%,7.6%
CSc1ccc(CNC(=O)CN2C(=O)C3CCCCN3c3ccc(C(=O)N4CCCC4)cc32)cc1 (configuration not stated),-0.6,.,.,.,.,.,.
Cc1ccc(C)c(S(=O)(=O)c2nnn3c2nc(N2CCCCC2)c2sccc23)c1,4.2,.,.,-0.7,.,.,.
CC1(C)OC(=O)C=C[C@]2(C)[C@H]3CC[C@@]4(C)[C@H](C(=O)O)OC(=O)[C@H]5O[C@]54[C@]3(C)C(=O)C[C@@H]12,15.7,11.5,-8.9,0.2,-1.8,-4.6%,-3.6%
c1ccc2c(c1)CCN(Cc1nnnn1Cc1ccc3c(c1)OCO3)C2,-24.1,23.5,15.5,68.2*,?,1.8%,?
COc1ccc(NC(=O)CSc2oc(-c3ccco3)nc2S(=O)(=O)c2ccccc2)c(OC)c1,9.2,.,.,0.2,.,.,.
CCOc1cc(C(=O)NCCc2csc(-c3ccc(C)cc3)n2)cc(OCC)c1OCC,-5.2,.,.,.,.,.,.
CCOc1ccc(-c2c(C)nn3c(C)c(C(=O)Nc4ccccc4C(=O)OC)cnc23)cc1OCC,-0.3,.,.,.,.,.,.
CN(C)CCOCCOc1ccccc1-c1ccccc1,28.7,-16.1,-21.4,1.2,1.2,.,.
Cc1cccc(C)c1NC(=O)C[n+]1cc(-c2ccccc2)n2c1CCC2,-25.1,28.4,0.0,75.2*,7.2,-10.3%,12.3%
CCN1CC2=C(OC(N)=C(C#N)C2c2cccs2)/C(=C\c2cccs2)C1 (configuration not stated),-23.3,27.4,-21.5,41.1*,0.4,-10.9%,-1.9%
COCCn1c(SCC(=O)NCc2ccc3c(c2)OCO3)nnc1-c1c[nH]c2ccccc12,-12.5,-8.9,-1.3,63.9*,-2.6,2.9%,-2.4%
CCN(CC)C(=O)Cn1cc(C(=O)C(=O)N2CCN(Cc3ccccc3)CC2)c2ccccc21,-22.0,2.2,-9.1,58.4*,-2.8,-14.7%,-6.8%
COc1ccc(-n2c(Cc3cccn3C)nnc2SCC(=O)N2CCCC2)cc1,-21.0,10.3,-3.6,59.2*,-0.9,-2.0%,-2.2%
Cc1ccc(OCCSc2nc3ccccc3n2CC(=O)N2CCOCC2)cc1,7.0,.,.,-1.8,.,.,.
CCC(C)N(NC(C)=O)c1nc(Cl)nc(NC(C)(C)C)n1 (configuration not stated),-23.6,11.1,3.4,80.3*,-1.4,-0.6%,-2.6%
N#Cc1ccc(S(=O)(=O)N2CCC(C(=O)N3CCN(Cc4ccc5c(c4)OCO5)CC3)CC2)cc1,-11.7,42.6*,3.2,34.6*,?,2.1%,?
COc1cc(NC(=O)Cc2c(C(=O)O)n(C)c3ccccc23)cc(OC)c1OC,.,.,-4.1,.,5.0,.,.
CC(=O)N(Cc1cccnc1)Cc1cc2ccccc2[nH]c1=O,-7.6,-8.9,-9.4,-0.4,-0.8,.,.
CCOc1ncccc1C(=O)N1CCN(Cc2ccc3c(c2)OCO3)CC1,-21.8,74.8*,-12.3,79.9*,59.8*,?,2.82µM*
CC(=O)Nc1ccc(Nc2c3c4c(cccc4n(C)c2=O)C(=O)c2ccccc2-3)cc1,13.6,3.1,-5.5,8.5,-3.3,.,.
O=C(NCCc1ccccc1)c1ccc2c(c1)N(Cc1ccc(Cl)cc1)C(=O)c1ccccc1S2(=O)=O,-3.8,.,.,0.4,.,.,.
NC(=O)NC(=O)CN1C(=O)NC2(CCOc3ccccc32)C1=O (configuration not stated),-5.0,-11.4,3.0,-0.5,3.0,.,.
